# Experimental data from PubChem BioAssay (NCATS).
# Inconclusive results are not listed. Values without a mark were called inactive. Calls of active or inactive are those of the source. Calls follow the shape of the dose curve; as a rule, active = well fitted inhibition curve with a large enough effect; inconclusive = small, poorly fitted or top-dose-only effect; inactive = flat fitted curve, though single readings scatter.
# System: CP238
# Experiment: qHTS profiling for inhibitors of Plasmodium falciparum proliferation (AID 504749); also: nearly all actives have a fitted effect of over 60% in size;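 as to activity, negative = inhibition: 0% = DMSO vehicle and full inhibition = artemisinin control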
# Conditions: P. falciparum in erythrocytes, SYBR Green DNA, 72 h; series mostly up to 28.7 µM; activity, negative = inhibition: at the top concentration
# Outline: (§1)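 P. falciparum-infected erythrocytes (0.3% parasitemia, 2.5% hematocrit) incubated with compound 72 h at 37 C, 5% CO2. Parasite DNA detected by SYBR Green after lysis, overnight at room temperature; normalised to 0.29 uM artemisinin and DMSO.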
# Potency is read from the fitted curve at half-maximal effect.
row,SMILES,"activity, negative = inhibition [%]"
1,O=C(O)c1ccccc1C(=O)Nc1ccc(S(=O)(=O)Nc2nccs2)cc1,-0.321
2,CC(=O)NS(=O)(=O)c1ccc(N)cc1,3.05
3,O=C(O)Cn1c(C(=O)Nc2nc(-c3ccccc3Cl)cs2)cc2ccccc21,3.15
4,CC(O)CCCCn1c(=O)c2c(ncn2C)n(C)c1=O (stereo unspecified),9.58
5,CCCCCCCCCCCCCCCCN,11
6,CN1CCCN=C1COC(=O)C(O)(c1ccccc1)C1CCCCC1 (stereo unspecified),2.13
7,NS(=O)(=O)c1ccc(C(=O)O)cc1,3.47
8,Cn1c([N+](=O)[O-])cnc1COC(N)=O,1.23
9,O=C(O)c1ccccc1OP(=O)(O)O,3.19
10,c1ccc2[nH]ccc2c1,7.35
11,O=C(OOC(=O)c1ccccc1)c1ccccc1,1.32

# System: CP247
# Experiment: as above
# Conditions: P. falciparum in erythrocytes, SYBR Green DNA, 72 h; series mostly up to 28.7 µM; activity, negative = inhibition: at the top concentration
# Outline: as §1
SMILES,"activity, negative = inhibition",Potency
O=C(O)Cc1ccc(CCNS(=O)(=O)c2ccc(Cl)cc2)cc1,4.05%,
NS(=O)(=O)c1ccc(NC(=O)CCC(=O)O)cc1,25.5%,
C=CCSCC1Nc2cc(Cl)c(S(N)(=O)=O)cc2S(=O)(=O)N1 (stereo unspecified),11.5%,
Cc1cccc(C)c1NC(=O)CC12CCCN1CCC2,4.36%,
CC(=O)Nc1cccc(O)c1,11.5%,
CNCc1ccccc1,-0.0934%,
COc1ccc(C(=O)NCc2ccc(OCCN(C)C)cc2)cc1OC,2.57%,
C=CCNC(N)=S,10.2%,
NS(=O)(=O)c1cc(-c2nn[nH]n2)c(NCc2cccs2)cc1Cl,15.9%,
CCOc1ccc(C(=O)OCCN(CC)CC)cc1,24.3%,
Cc1c(N(C)C)c(=O)n(-c2ccccc2)n1C,10.1%,
CCc1cccc(CC)c1NC(=O)CN(CC(=O)O)CC(=O)O,-5.08% [at 12.8 µM],
COC(=O)c1cccnc1,-9.24%,
Cc1ccc(S(=O)(=O)NC(=O)NC2CCCCCCC2)cc1,6.88%,
CCCCCCCCCCCCCCCCC(C(=O)O)C(O)(CC(=O)O)C(=O)O (stereo unspecified),,11.2 µM (active)
Cn1c(=O)c2c(ncn2CCO)n(C)c1=O,14.6%,
CCCC(O)C(CC)CO (stereo unspecified),6.74%,
CCCCCC(N)=O,25.9%,

SMILES,"activity, negative = inhibition",Potency
O=C(O)c1ccc[n+]([O-])c1,8.87%,
CC(CSC(=O)c1ccccc1)C(=O)N1C[C@@H](Sc2ccccc2)C[C@H]1C(=O)O (stereo partly specified),6.9%,
CCOc1cc(NC(C)=O)ccc1C(=O)OC,13.1%,
C[C@@H](N)C(=O)O,25.6%,
NS(=O)(=O)c1cc2c(cc1C(F)(F)F)NCNS2(=O)=O,1.81% [at 12.8 µM],
NC(=O)NS(=O)(=O)c1ccc(N)cc1,-2.98%,
O=C(O)c1ccccc1C(=O)Nc1ccc(S(=O)(=O)Nc2nccs2)cc1,0.0254%,
CC(=O)NS(=O)(=O)c1ccc(N)cc1,5.63%,
O=C(O)Cn1c(C(=O)Nc2nc(-c3ccccc3Cl)cs2)cc2ccccc21,-4.58%,
CC(O)CCCCn1c(=O)c2c(ncn2C)n(C)c1=O (stereo unspecified),1.05%,
CCCCCCCCCCCCCCCCN,4.83%,
CN1CCCN=C1COC(=O)C(O)(c1ccccc1)C1CCCCC1 (stereo unspecified),3.92%,
NS(=O)(=O)c1ccc(C(=O)O)cc1,1.16%,
Cn1c([N+](=O)[O-])cnc1COC(N)=O,10.4%,
O=C(O)c1ccccc1OP(=O)(O)O,9.32%,
c1ccc2[nH]ccc2c1,7.97%,
O=C(OOC(=O)c1ccccc1)c1ccccc1,-7.56%,
